# Assay results as given in paper PMC11006913.
# Assays:
# Experiment in all cases: PBM; 200 nM protein, PBS
# Settings in all cases: dsDNA, one strand shown
# HESX1 [1] = biological target: HESX1 (Homo sapiens, UniProt Q9UBX0 95-180, R165K)
# HESX1 [2] = biological target: HESX1 (Homo sapiens, UniProt Q9UBX0 95-180)
# ALX4 [3] = biological target: ALX4 (Homo sapiens, UniProt Q9H161 200-286)
# PRRX1 [4] = biological target: PRRX1 (Homo sapiens, UniProt P54821 80-166, F113S)
# ALX4 [5] = biological target: ALX4 (Homo sapiens, UniProt Q9H161 200-286, Q225E)
# Chain of ALX4 (Homo sapiens, UniProt Q9H161 200-286, Q225E) (Q9H161 200-286 Q225E): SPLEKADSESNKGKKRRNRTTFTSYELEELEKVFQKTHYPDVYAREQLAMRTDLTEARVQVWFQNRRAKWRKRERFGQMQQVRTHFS
# MSX2 [6] = biological target: MSX2 (Homo sapiens, UniProt P35548 130-214, R199I)
# Chain of MSX2 (Homo sapiens, UniProt P35548 130-214, R199I) (P35548 130-214 R199I): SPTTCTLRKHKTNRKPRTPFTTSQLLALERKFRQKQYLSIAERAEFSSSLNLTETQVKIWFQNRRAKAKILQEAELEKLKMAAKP
# ALX1 [7] = biological target: ALX1 (Homo sapiens, UniProt Q15699 118-204, L144V)
# Chain of ALX1 (Homo sapiens, UniProt Q15699 118-204, L144V) (Q15699 118-204 L144V): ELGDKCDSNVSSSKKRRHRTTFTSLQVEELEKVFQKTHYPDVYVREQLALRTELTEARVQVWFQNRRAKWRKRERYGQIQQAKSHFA
# ALX1 [8] = biological target: ALX1 (Homo sapiens, UniProt Q15699 118-204, L144R)
# Chain of ALX1 (Homo sapiens, UniProt Q15699 118-204, L144R) (Q15699 118-204 L144R): as the sequence (Q15699 118-204 L144V) above, with V27R counted along it
# MSX2 [9] = biological target: MSX2 (Homo sapiens, UniProt P35548 130-214)
# Chain of MSX2 (Homo sapiens, UniProt P35548 130-214) (P35548 130-214): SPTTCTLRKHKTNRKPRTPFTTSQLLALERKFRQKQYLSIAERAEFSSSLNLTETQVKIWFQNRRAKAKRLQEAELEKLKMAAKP
# HESX1 [10] = biological target: HESX1 (Homo sapiens, UniProt Q9UBX0 95-180, R109Q)
# Chain of HESX1 (Homo sapiens, UniProt Q9UBX0 95-180, R109Q) (Q9UBX0 95-180 R109Q): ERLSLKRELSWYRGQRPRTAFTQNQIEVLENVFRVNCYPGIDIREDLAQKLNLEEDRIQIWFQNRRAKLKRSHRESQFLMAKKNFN
# PROP1 [11] = biological target: PROP1 (Homo sapiens, UniProt O75360 56-141, R99H)
# Chain of PROP1 (Homo sapiens, UniProt O75360 56-141, R99H) (O75360 56-141 R99H): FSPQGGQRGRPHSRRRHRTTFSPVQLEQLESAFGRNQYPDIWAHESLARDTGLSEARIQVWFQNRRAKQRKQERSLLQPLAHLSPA
# ALX3 [12] = biological target: ALX3 (Homo sapiens, UniProt O95076 139-225, L168Q)
# Chain of ALX3 (Homo sapiens, UniProt O95076 139-225, L168Q) (O95076 139-225 L168Q): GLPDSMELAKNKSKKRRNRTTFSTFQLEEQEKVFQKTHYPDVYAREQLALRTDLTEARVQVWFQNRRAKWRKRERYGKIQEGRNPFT
# HESX1 [13] = biological target: HESX1 (Homo sapiens, UniProt Q9UBX0 95-180, P111T)
# Chain of HESX1 (Homo sapiens, UniProt Q9UBX0 95-180, P111T) (Q9UBX0 95-180 P111T): as the sequence (Q9UBX0 95-180 R109Q) above, with Q15R, P17T counted along it
# ALX3 [14] = biological target: ALX3 (Homo sapiens, UniProt O95076 139-225, L168V)
# Chain of ALX3 (Homo sapiens, UniProt O95076 139-225, L168V) (O95076 139-225 L168V): as the sequence (O95076 139-225 L168Q) above, with Q30V counted along it
# MSX2 [15] = biological target: MSX2 (Homo sapiens, UniProt P35548 130-214, F161Y)
# Chain of MSX2 (Homo sapiens, UniProt P35548 130-214, F161Y) (P35548 130-214 F161Y): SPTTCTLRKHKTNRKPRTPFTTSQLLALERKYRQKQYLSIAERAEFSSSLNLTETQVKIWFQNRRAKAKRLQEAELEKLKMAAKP
# HESX1 [16] = biological target: HESX1 (Homo sapiens, UniProt Q9UBX0 95-180, F115L)
# Chain of HESX1 (Homo sapiens, UniProt Q9UBX0 95-180, F115L) (Q9UBX0 95-180 F115L): as the sequence (Q9UBX0 95-180 R109Q) above, with Q15R, F21L counted along it
# ALX1 [17] = biological target: ALX1 (Homo sapiens, UniProt Q15699 118-204)
# Chain of ALX1 (Homo sapiens, UniProt Q15699 118-204) (Q15699 118-204): as the sequence (Q15699 118-204 L144V) above, with V27L counted along it
# PRRX1 [18] = biological target: PRRX1 (Homo sapiens, UniProt P54821 80-166)
# Chain of PRRX1 (Homo sapiens, UniProt P54821 80-166) (P54821 80-166): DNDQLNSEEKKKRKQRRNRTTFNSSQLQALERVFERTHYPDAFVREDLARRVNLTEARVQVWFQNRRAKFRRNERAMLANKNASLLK
# PROP1 [19] = biological target: PROP1 (Homo sapiens, UniProt O75360 56-141)
# Chain of PROP1 (Homo sapiens, UniProt O75360 56-141) (O75360 56-141): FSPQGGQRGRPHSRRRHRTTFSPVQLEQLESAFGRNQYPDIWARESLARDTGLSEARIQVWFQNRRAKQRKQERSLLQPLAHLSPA
# PROP1 [20] = biological target: PROP1 (Homo sapiens, UniProt O75360 56-141, F88S)
# Chain of PROP1 (Homo sapiens, UniProt O75360 56-141, F88S) (O75360 56-141 F88S): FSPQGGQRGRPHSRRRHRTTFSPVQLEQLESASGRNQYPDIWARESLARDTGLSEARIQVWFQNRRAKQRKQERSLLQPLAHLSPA
# Chain of HESX1 (Homo sapiens, UniProt Q9UBX0 95-180) (Q9UBX0 95-180): as the sequence (Q9UBX0 95-180 R109Q) above, with Q15R counted along it
# Chain of HESX1 (Homo sapiens, UniProt Q9UBX0 95-180, R165K) (Q9UBX0 95-180 R165K): as the sequence (Q9UBX0 95-180 R109Q) above, with Q15R, R71K counted along it
# Chain of ALX4 (Homo sapiens, UniProt Q9H161 200-286) (Q9H161 200-286): as the sequence (Q9H161 200-286 Q225E) above, with E26Q counted along it
# Chain of PRRX1 (Homo sapiens, UniProt P54821 80-166, F113S) (P54821 80-166 F113S): as the sequence (P54821 80-166) above, with F34S counted along it
sequence,measurement,setting,value
CAATAATG,binding signal,HESX1 [1],"8.97 upbm affinity estimate (log intensity, higher = more binding, comparable within an allelic series)"
same,binding signal,HESX1 [2],"9.26 upbm affinity estimate (log intensity, higher = more binding, comparable within an allelic series)"
AATTATCG,binding signal,HESX1 [1],"11.5 upbm affinity estimate (log intensity, higher = more binding, comparable within an allelic series)"
same,binding signal,ALX4 [3],"13.7 upbm affinity estimate (log intensity, higher = more binding, comparable within an allelic series)"
same,binding signal,PRRX1 [4],"11 upbm affinity estimate (log intensity, higher = more binding, comparable within an allelic series)"
same,binding signal,ALX4 [5],"12.7 upbm affinity estimate (log intensity, higher = more binding, comparable within an allelic series)"
same,binding signal,HESX1 [2],"11.6 upbm affinity estimate (log intensity, higher = more binding, comparable within an allelic series)"
same,binding signal,MSX2 [6],"12.3 upbm affinity estimate (log intensity, higher = more binding, comparable within an allelic series)"
same,binding signal,ALX1 [7],"11.5 upbm affinity estimate (log intensity, higher = more binding, comparable within an allelic series)"
same,binding signal,ALX1 [8],"11.1 upbm affinity estimate (log intensity, higher = more binding, comparable within an allelic series)"
same,binding signal,MSX2 [9],"13.4 upbm affinity estimate (log intensity, higher = more binding, comparable within an allelic series)"
same,binding signal,HESX1 [10],"8.48 upbm affinity estimate (log intensity, higher = more binding, comparable within an allelic series)"
same,binding signal,PROP1 [11],"10.8 upbm affinity estimate (log intensity, higher = more binding, comparable within an allelic series)"
same,binding signal,ALX3 [12],"10.3 upbm affinity estimate (log intensity, higher = more binding, comparable within an allelic series)"
same,binding signal,HESX1 [13],"10.2 upbm affinity estimate (log intensity, higher = more binding, comparable within an allelic series)"
same,binding signal,ALX3 [14],"9.82 upbm affinity estimate (log intensity, higher = more binding, comparable within an allelic series)"
same,binding signal,MSX2 [15],"13 upbm affinity estimate (log intensity, higher = more binding, comparable within an allelic series)"
same,binding signal,HESX1 [16],"7.49 upbm affinity estimate (log intensity, higher = more binding, comparable within an allelic series)"
same,binding signal,ALX1 [17],"12 upbm affinity estimate (log intensity, higher = more binding, comparable within an allelic series)"
same,binding signal,PRRX1 [18],"13.2 upbm affinity estimate (log intensity, higher = more binding, comparable within an allelic series)"
CCGCCGAG,binding signal,HESX1 [1],"6.43 upbm affinity estimate (log intensity, higher = more binding, comparable within an allelic series)"
same,binding signal,HESX1 [2],"6.32 upbm affinity estimate (log intensity, higher = more binding, comparable within an allelic series)"
same,binding signal,HESX1 [10],"6.49 upbm affinity estimate (log intensity, higher = more binding, comparable within an allelic series)"
same,binding signal,HESX1 [13],"6.43 upbm affinity estimate (log intensity, higher = more binding, comparable within an allelic series)"
same,binding signal,HESX1 [16],"6.38 upbm affinity estimate (log intensity, higher = more binding, comparable within an allelic series)"
AATTGAGT,binding signal,HESX1 [1],"9.4 upbm affinity estimate (log intensity, higher = more binding, comparable within an allelic series)"
same,binding signal,HESX1 [2],"9.59 upbm affinity estimate (log intensity, higher = more binding, comparable within an allelic series)"
CGCCTAGC,binding signal,HESX1 [1],"6.27 upbm affinity estimate (log intensity, higher = more binding, comparable within an allelic series)"
same,binding signal,PRRX1 [4],"9.26 upbm affinity estimate (log intensity, higher = more binding, comparable within an allelic series)"
same,binding signal,HESX1 [2],"6.37 upbm affinity estimate (log intensity, higher = more binding, comparable within an allelic series)"
same,binding signal,HESX1 [10],"6.4 upbm affinity estimate (log intensity, higher = more binding, comparable within an allelic series)"
same,binding signal,HESX1 [13],"6.38 upbm affinity estimate (log intensity, higher = more binding, comparable within an allelic series)"
same,binding signal,HESX1 [16],"6.57 upbm affinity estimate (log intensity, higher = more binding, comparable within an allelic series)"
same,binding signal,PRRX1 [18],"9.27 upbm affinity estimate (log intensity, higher = more binding, comparable within an allelic series)"
AATTATCT,binding signal,HESX1 [1],"11.8 upbm affinity estimate (log intensity, higher = more binding, comparable within an allelic series)"
same,binding signal,ALX4 [3],"13.6 upbm affinity estimate (log intensity, higher = more binding, comparable within an allelic series)"
same,binding signal,PRRX1 [4],"11.2 upbm affinity estimate (log intensity, higher = more binding, comparable within an allelic series)"
same,binding signal,ALX4 [5],"12.7 upbm affinity estimate (log intensity, higher = more binding, comparable within an allelic series)"
same,binding signal,HESX1 [2],"11.8 upbm affinity estimate (log intensity, higher = more binding, comparable within an allelic series)"
same,binding signal,MSX2 [6],"12.3 upbm affinity estimate (log intensity, higher = more binding, comparable within an allelic series)"
same,binding signal,ALX1 [7],"11.6 upbm affinity estimate (log intensity, higher = more binding, comparable within an allelic series)"
same,binding signal,ALX1 [8],"11.3 upbm affinity estimate (log intensity, higher = more binding, comparable within an allelic series)"
same,binding signal,MSX2 [9],"13.5 upbm affinity estimate (log intensity, higher = more binding, comparable within an allelic series)"
same,binding signal,PROP1 [19],"11.1 upbm affinity estimate (log intensity, higher = more binding, comparable within an allelic series)"
same,binding signal,HESX1 [10],"8.47 upbm affinity estimate (log intensity, higher = more binding, comparable within an allelic series)"
same,binding signal,PROP1 [11],"10.8 upbm affinity estimate (log intensity, higher = more binding, comparable within an allelic series)"
same,binding signal,ALX3 [12],"10.3 upbm affinity estimate (log intensity, higher = more binding, comparable within an allelic series)"
same,binding signal,HESX1 [13],"10.2 upbm affinity estimate (log intensity, higher = more binding, comparable within an allelic series)"
same,binding signal,ALX3 [14],"9.85 upbm affinity estimate (log intensity, higher = more binding, comparable within an allelic series)"
same,binding signal,PROP1 [20],"7.79 upbm affinity estimate (log intensity, higher = more binding, comparable within an allelic series)"
same,binding signal,MSX2 [15],"13 upbm affinity estimate (log intensity, higher = more binding, comparable within an allelic series)"
same,binding signal,HESX1 [16],"7.77 upbm affinity estimate (log intensity, higher = more binding, comparable within an allelic series)"
same,binding signal,ALX1 [17],"12.1 upbm affinity estimate (log intensity, higher = more binding, comparable within an allelic series)"
same,binding signal,PRRX1 [18],"13.2 upbm affinity estimate (log intensity, higher = more binding, comparable within an allelic series)"
GCCGGCGA,binding signal,HESX1 [1],"6.47 upbm affinity estimate (log intensity, higher = more binding, comparable within an allelic series)"
same,binding signal,PRRX1 [4],"9.26 upbm affinity estimate (log intensity, higher = more binding, comparable within an allelic series)"
same,binding signal,HESX1 [2],"6.42 upbm affinity estimate (log intensity, higher = more binding, comparable within an allelic series)"
same,binding signal,HESX1 [10],"6.45 upbm affinity estimate (log intensity, higher = more binding, comparable within an allelic series)"
same,binding signal,HESX1 [13],"6.41 upbm affinity estimate (log intensity, higher = more binding, comparable within an allelic series)"
same,binding signal,HESX1 [16],"6.43 upbm affinity estimate (log intensity, higher = more binding, comparable within an allelic series)"
same,binding signal,PRRX1 [18],"9.42 upbm affinity estimate (log intensity, higher = more binding, comparable within an allelic series)"
ATTATAGC,binding signal,HESX1 [1],"8.55 upbm affinity estimate (log intensity, higher = more binding, comparable within an allelic series)"
same,binding signal,HESX1 [2],"8.71 upbm affinity estimate (log intensity, higher = more binding, comparable within an allelic series)"
AATGAGAG,binding signal,HESX1 [1],"7.5 upbm affinity estimate (log intensity, higher = more binding, comparable within an allelic series)"
same,binding signal,HESX1 [2],"7.55 upbm affinity estimate (log intensity, higher = more binding, comparable within an allelic series)"
CTCTCCAG,binding signal,HESX1 [1],"6.3 upbm affinity estimate (log intensity, higher = more binding, comparable within an allelic series)"
same,binding signal,ALX4 [3],"7.91 upbm affinity estimate (log intensity, higher = more binding, comparable within an allelic series)"
same,binding signal,ALX4 [5],"7.91 upbm affinity estimate (log intensity, higher = more binding, comparable within an allelic series)"
same,binding signal,HESX1 [2],"6.32 upbm affinity estimate (log intensity, higher = more binding, comparable within an allelic series)"
same,binding signal,HESX1 [10],"6.51 upbm affinity estimate (log intensity, higher = more binding, comparable within an allelic series)"
same,binding signal,HESX1 [13],"6.4 upbm affinity estimate (log intensity, higher = more binding, comparable within an allelic series)"
same,binding signal,HESX1 [16],"6.42 upbm affinity estimate (log intensity, higher = more binding, comparable within an allelic series)"
ATTAAGGA,binding signal,HESX1 [1],"8.58 upbm affinity estimate (log intensity, higher = more binding, comparable within an allelic series)"
same,binding signal,HESX1 [2],"9.12 upbm affinity estimate (log intensity, higher = more binding, comparable within an allelic series)"
TAATTGTA,binding signal,HESX1 [1],"11.4 upbm affinity estimate (log intensity, higher = more binding, comparable within an allelic series)"
same,binding signal,HESX1 [2],"11.8 upbm affinity estimate (log intensity, higher = more binding, comparable within an allelic series)"
same,binding signal,MSX2 [6],"12.5 upbm affinity estimate (log intensity, higher = more binding, comparable within an allelic series)"
same,binding signal,MSX2 [9],"13.6 upbm affinity estimate (log intensity, higher = more binding, comparable within an allelic series)"
same,binding signal,HESX1 [10],"8.46 upbm affinity estimate (log intensity, higher = more binding, comparable within an allelic series)"
same,binding signal,HESX1 [13],"10.1 upbm affinity estimate (log intensity, higher = more binding, comparable within an allelic series)"
same,binding signal,MSX2 [15],"13.3 upbm affinity estimate (log intensity, higher = more binding, comparable within an allelic series)"
same,binding signal,HESX1 [16],"7.75 upbm affinity estimate (log intensity, higher = more binding, comparable within an allelic series)"
CACGGCTG,binding signal,HESX1 [1],"6.44 upbm affinity estimate (log intensity, higher = more binding, comparable within an allelic series)"
same,binding signal,ALX4 [3],"7.95 upbm affinity estimate (log intensity, higher = more binding, comparable within an allelic series)"
same,binding signal,ALX4 [5],"7.97 upbm affinity estimate (log intensity, higher = more binding, comparable within an allelic series)"
same,binding signal,HESX1 [2],"6.33 upbm affinity estimate (log intensity, higher = more binding, comparable within an allelic series)"
same,binding signal,ALX1 [7],"6.21 upbm affinity estimate (log intensity, higher = more binding, comparable within an allelic series)"
same,binding signal,ALX1 [8],"6.3 upbm affinity estimate (log intensity, higher = more binding, comparable within an allelic series)"
same,binding signal,HESX1 [10],"6.53 upbm affinity estimate (log intensity, higher = more binding, comparable within an allelic series)"
same,binding signal,HESX1 [13],"6.39 upbm affinity estimate (log intensity, higher = more binding, comparable within an allelic series)"
same,binding signal,HESX1 [16],"6.49 upbm affinity estimate (log intensity, higher = more binding, comparable within an allelic series)"
same,binding signal,ALX1 [17],"6.11 upbm affinity estimate (log intensity, higher = more binding, comparable within an allelic series)"
AGAGCTCT,binding signal,HESX1 [1],"6.34 upbm affinity estimate (log intensity, higher = more binding, comparable within an allelic series)"
same,binding signal,HESX1 [2],"6.42 upbm affinity estimate (log intensity, higher = more binding, comparable within an allelic series)"
same,binding signal,ALX1 [7],"6.52 upbm affinity estimate (log intensity, higher = more binding, comparable within an allelic series)"
same,binding signal,ALX1 [8],"6.57 upbm affinity estimate (log intensity, higher = more binding, comparable within an allelic series)"
same,binding signal,HESX1 [10],"6.48 upbm affinity estimate (log intensity, higher = more binding, comparable within an allelic series)"
same,binding signal,HESX1 [13],"6.53 upbm affinity estimate (log intensity, higher = more binding, comparable within an allelic series)"
same,binding signal,HESX1 [16],"6.38 upbm affinity estimate (log intensity, higher = more binding, comparable within an allelic series)"
same,binding signal,ALX1 [17],"6.26 upbm affinity estimate (log intensity, higher = more binding, comparable within an allelic series)"
